We go through 36 compounds from PubChem BioAssay (NCI).

About 83,000 compounds went through this panel and 20% of them were active in at least one assay; those are over-represented in the sample as a whole.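 Negative percent growth values reflect cell death: -40 means 40% of the cells present at the start died, and -100 means all died.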 Active and inactive are the calls of the source. Rule for the calls: active = growth percent below 10; inactive = the rest.

One assay concerns HCT-116 colon. Briefly: NCI-60 one-dose screen, 48 h (100 = growth as untreated, 0 = no growth, -100 = all killed). The conditions noted are these: 10 µM unless noted.
`O=C1CC(c2ccc3c(c2)OCO3)c2ncn(-c3ccc(Cl)cc3)c2N1` (configuration not stated): the growth is 11.4% (inactive).

`Cc1ccc(N=C2CSc3nnc(-c4csc5c4CCCC5)n3N2)cc1`: the growth is 13.9% (inactive).

Regarding `CCc1ccc(/C=C/c2ccc(O)c3ncccc23)[n+](C)c1`, the growth was 18.3% (inactive).

As for `CS(=O)(=O)CCNCc1ccc(-c2ccc3ncnc(Nc4ccc(OCc5cccc(F)c5)c(Cl)c4)c3c2)o1`, the growth is 41.2% (inactive).

On to `COc1ccc(Nc2ncccc2NC(=O)c2cn(Cc3cccc(Oc4ccccc4)c3)nn2)cc1`, for which the growth was 92.4% (inactive).

Regarding `COc1cc2c(Oc3ccc(NC(=O)C4(C(=O)Nc5ccc(F)cc5)CC4)cc3F)ccnc2cc1OCCCN1CCOCC1`, the growth is -61.2% (active).

As for `Cc1cnc(Nc2ccc(OCCN3CCCC3)cc2)nc1Nc1cccc(S(=O)(=O)NC(C)(C)C)c1`, the growth is 1.03% (active).

Turning to `N#CC(C#N)=NO`, the growth is 92.5% (inactive).

On to `Cc1sc2c(c1C)c(=O)nc1c(-c3nc(-c4ccccc4)cs3)n[nH]n12`, for which the growth was 100% (inactive).

For `C=CC(=O)N1CCC(Oc2cc3c(Nc4ccc(Cl)c(Cl)c4F)ncnc3cc2OC)CC1`, the growth is 21.8% (inactive).

Consider `Cc1cn(-c2cc(NC(=O)c3ccc(C)c(Nc4nccc(-c5cccnc5)n4)c3)cc(C(F)(F)F)c2)cn1`, for which the growth is 42.6% (inactive).

As for `Cc1cccc(Cl)c1NC(=O)c1cnc(Nc2cc(N3CCOCC3)cc(S(C)(=O)=O)c2)s1`, the growth is 13.2% (inactive).

As for `COc1cc(C2CC(c3ccc(Cl)cc3)=NN2c2ccc(Cl)cc2)cc(OC)c1OC` (configuration not stated), the growth is 93.6% (inactive).

In the case of `CCc1cc2c(c3ccc(C(=O)CBr)cc13)CCCC2`, the growth was 102% (inactive).

Turning to `CC(N)C(Cc1ccc(Cl)cc1)c1ccc(Cl)cc1` (configuration not stated), the growth is 35% (inactive).

Regarding `C=CC(=O)Nc1cccc(Oc2nc(Nc3ccc(N4CCN(C)CC4)cc3)nc3ccsc23)c1`, the growth is -89.2% (active).

Consider `O=C(c1c(F)ccc(NS(=O)(=O)N2CC[C@@H](F)C2)c1F)c1c[nH]c2ncc(-c3cnc(C4CC4)nc3)cc12`, for which the growth is 30.8% (inactive).

Regarding `CCN(CCN(C)C)C(=O)CNCc1cc(C(N)=O)ccn1`, the growth is 94.4% (inactive).

As to `CCc1cc2c(cc1N1CCC(N3CCOCC3)CC1)C(C)(C)c1[nH]c3cc(C#N)ccc3c1C2=O`, the growth was -7.97% (active).

For the compound `O=C(Cc1ccc(-c2ccc(OCCN3CCOCC3)cc2)cn1)NCc1ccccc1`, the growth was 6.1% (active).

`c1cn2cc(-c3ccc4cn[nH]c4c3)nc(Nc3ccc(N4CCOCC4)cc3)c2n1`: the growth was 52.4% (inactive).

Consider `N#CCNC(=O)c1ccc(-c2ccnc(Nc3ccc(N4CCOCC4)cc3)n2)cc1`, for which the growth was -4.58% (active).

As to `Cc1cccc(Cl)c1NC(=O)c1cnc(Nc2cc(N3CCOCC3)cc(N3CCOCC3)c2)s1`, the growth is 11.5% (inactive).

For the compound `Cc1cc(Nc2cc(N3CCN(C)CC3)nc(/C=C/c3ccccc3)n2)n[nH]1`, the growth is 0.937% (active).

Regarding `Cc1cc(N(CCNc2ccnc3cc(Cl)ccc23)Cc2cccs2)nc(Cl)n1`, the growth was -85% (active).

In the case of `NC(=O)c1n[nH]n2c1nc(=O)c1c3c(sc12)CCCC3`, the growth is 104% (inactive).

For the next assay, the system named is HCC-2998 colon. Described as above. The conditions noted are these: 10 µM.
As for `COc1ccc(-c2cc3c(C)nc(N)nc3n(C3CCC(OCCO)CC3)c2=O)cn1` (configuration not stated), the growth is -0.799% (active).

Consider `Cc1c(Cn2c(C)nc3c(C(=O)O)cc(N4CCOCC4)cc32)cccc1C(F)(F)F`, for which the growth is 103% (inactive).

For the compound `Cc1nc2ccc(-n3ncc(C(=O)c4cc5ccccc5[nH]4)c3N)cc2[nH]1`, the growth is 68.8% (inactive).

For the compound `C=CC(=O)N1CCC[C@H](n2c(=O)n(-c3ccc(Oc4ccccc4)cc3)c3c(N)ncnc32)C1`, the growth is 100% (inactive).

Consider `CC(C)OP(=O)(CCC(=O)c1c[nH]c2ccccc12)OC(C)C`, for which the growth is 97.3% (inactive).

Take `O=C1/C(=C\c2cccc(OCCCCCOc3ccc(Cl)cc3)c2)N=C2SCCCN12`: the growth was 71% (inactive).

Consider `COC(=O)CCCNc1c(-c2c(O)c(O)cc3c(O)c(-c4c(C)cc5c(-c6nc7ccccn7c6NCCCC(=O)OC)c(O)c(O)cc5c4O)c(C)cc23)nc2ccccn12`, for which the growth is 71.6% (inactive).

In the case of `Cc1nn(-c2nc3ccccc3[nH]2)c2c1C(c1ccc(OCc3ccc(F)cc3)cc1)CC(=O)N2` (configuration not stated), the growth was 99.3% (inactive).

As to `CNC(=O)c1cccc2cc(Oc3ccnc4cc(OCC5(N)CC5)c(OC)cc34)ccc12`, the growth was 92% (inactive).

Regarding `O=C(Nc1ccc(Nc2ncnc3sc4c(c23)CCOC4)cc1)Nc1ccc(Cl)c(C(F)(F)F)c1`, the growth was 106% (inactive).

On to `O=C1CC(c2ccc3c(c2)OCO3)c2ncn(-c3ccc(Cl)cc3)c2N1` (configuration not stated), for which the growth is 68.1% (inactive).

Consider `Cc1ccc(N=C2CSc3nnc(-c4csc5c4CCCC5)n3N2)cc1`, for which the growth is 30.3% (inactive).

In the case of `CCc1ccc(/C=C/c2ccc(O)c3ncccc23)[n+](C)c1`, the growth was 31.6% (inactive).

For the compound `CS(=O)(=O)CCNCc1ccc(-c2ccc3ncnc(Nc4ccc(OCc5cccc(F)c5)c(Cl)c4)c3c2)o1`, the growth was -83.6% (active).

With `COc1ccc(Nc2ncccc2NC(=O)c2cn(Cc3cccc(Oc4ccccc4)c3)nn2)cc1`, the growth is 115% (inactive).

As to `Cc1cnc(Nc2ccc(OCCN3CCCC3)cc2)nc1Nc1cccc(S(=O)(=O)NC(C)(C)C)c1`, the growth was -25.9% (active).

Turning to `N#CC(C#N)=NO`, the growth was 96.3% (inactive).

Turning to `Cc1sc2c(c1C)c(=O)nc1c(-c3nc(-c4ccccc4)cs3)n[nH]n12`, the growth was 101% (inactive).

Take `C=CC(=O)N1CCC(Oc2cc3c(Nc4ccc(Cl)c(Cl)c4F)ncnc3cc2OC)CC1`: the growth was 67.1% (inactive).

With `Cc1cn(-c2cc(NC(=O)c3ccc(C)c(Nc4nccc(-c5cccnc5)n4)c3)cc(C(F)(F)F)c2)cn1`, the growth was 63.8% (inactive).

On to `CC(N)C(Cc1ccc(Cl)cc1)c1ccc(Cl)cc1` (configuration not stated), for which the growth is -6.15% (active).

With `CCc1cc2c(cc1N1CCC(N3CCOCC3)CC1)C(C)(C)c1[nH]c3cc(C#N)ccc3c1C2=O`, the growth is 5.22% (active).

For `O=C(Cc1ccc(-c2ccc(OCCN3CCOCC3)cc2)cn1)NCc1ccccc1`, the growth was 8.15% (active).

For `Cc1cc(Nc2cc(N3CCN(C)CC3)nc(/C=C/c3ccccc3)n2)n[nH]1`, the growth was -61.5% (active).

`Cc1cc(N(CCNc2ccnc3cc(Cl)ccc23)Cc2cccs2)nc(Cl)n1`: the growth was -14.3% (active).

`NC(=O)c1n[nH]n2c1nc(=O)c1c3c(sc12)CCCC3`: the growth was 104% (inactive).
